Test results as given in the supplement of paper PMC6555819.

Columns and labels:
Assay in all cases: PBM binding z-score (relative to random genomic background probes); higher = stronger binding; sequences stand for … in GC…GCGATTGACAGCGTAGAATGAAGG
[1] = test system: RARb homodimer (NR concentration 270 nM)
Method in brief: (§1)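 The probes on custom Agilent 4×180K protein-binding microarrays were double-stranded, with 34-nt variable regions bearing direct-repeat seeds, single-nucleotide variants, half-site ablations and random human genomic background sequences. Incubation lasted 1 h with ligand-free nuclear receptor dimers in PBS pH 7.4, 2% milk, 0.02% Triton X-100, 1 mM DTT, 0.2 mg/mL BSA and 0.4 mg/ml salmon testes DNA. Antibodies against each partner (one per run) detected bound dimers, and fluorescence scans were regression-normalized. Binding z-scores take the random background probes as reference.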

[2] = test system: RARg:RXRa (NR concentration 270 nM, RXRa partner concentration 90 nM)
Method in brief: as §1

[3] = test system: RARg homodimer (NR concentration 270 nM)
Method in brief: as §1

[4] = test system: RXRa DBDmut IVT, anti-RXR (DBD mutation: RXRa K156A/R161A, NR concentration 90 nM)
Method in brief: as §1

[5] = test system: RXRa homodimer (NR concentration 180 nM)
Method in brief: as §1

[6] = test system: THRa:RXRa (NR concentration 90 nM, RXRa partner concentration 90 nM)
Method in brief: as §1

[7] = test system: THRa homodimer (NR concentration 90 nM)
Method in brief: as §1

[8] = test system: VDR homodimer (NR concentration 270 nM)
Method in brief: as §1

Row | Sequence | PBM binding z-score [1] | PBM binding z-score [2] | PBM binding z-score [3] | PBM binding z-score [4] | PBM binding z-score [5] | PBM binding z-score [6] | PBM binding z-score [7] | PBM binding z-score [8]
1 | CCTGCTAGGCCATGGTCAGCTAATCTACAGTATG | 0.329 | -0.00744 | 0.586 | 0.152 | -0.245 | -0.0916 | -0.719 | -0.711
2 | AGAACTAGGGCACGCTGAGTTGATAGCAGAGTAG | 0.535 | 0.967 | 1.49 | -0.125 | 0.504 | 0.309 | -0.568 | 0.21
3 | GCAGCTAGGTCAGGTTGGTCAGCTAACGGGTACG | 2.83 | 2.31 | 3.77 | 0.319 | 1.04 | 1.57 | 0.4 | 0.351
4 | CCTACTGGGCCATAGGTCATTGATTCCAATGCTC | 2.63 | 2.89 | 1.95 | 0.122 | 2.63 | 1.61 | 0.173 | 0.271
5 | CATCAAAGTTCAAGGTAACGTAACAGAAAGCAGC | 3.8 | 5.15 | 5.74 | 4.51 | 4.38 | 3.04 | 1.39 | 3.49
6 | TAGCCTAGGTCATTCAGGGTCCAGTATAGAAAGC | 3.02 | 4.74 | 4.16 | 2 | 3.11 | 4.2 | 0.899 | 2.74
7 | CCGAGTATGTTATGGGGCATTCAGGCAACGGTGA | 0.485 | 0.112 | 0.276 | 0.833 | 0.294 | 0.302 | 0.125 | 0.00991
